Screening results from PubChem.
Sampled rows, rich in hits. Any-hit rate of the full collection: about 19%.
KB-V1 cytotox: KB-V1 MDR subline cytotoxicity. KB-V1 MDR cells viability, CellTiter-Glo, 72 h. Potency, µM (highest dose often 46.1 µM), most hits filed as cytotoxic. actives 3.4% (n = 400,000). AID 1347076; also: nearly all actives have a fitted effect of over 60% in size
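KB-V1 cells (P-gp-expressing MDR subline of KB-3-1) in phenol-red-free DMEM with 10% FBS were exposed to library compounds over a concentration series for 72 h at 37 degrees C. Viability read by CellTiter-Glo luminescence; concentration-effect curves fitted after normalization.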
HT1080-NT tox: kills 2HG-producing HT-1080-NT fibrosarcoma cells; HT-1080-NT fibrosarcoma viability, CellTiter-Glo ATP luminescence, 48 h; Potency, µM (doses to about 46.1 µM), for the others: at the top dose activity, negative = less viability, most hits filed as cytotoxic; actives 1.6% (n = 360,000);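 also: NT is the 2HG producing partner of a matched IDH1 knockdown line; 0% = DMSO-treated cells and -100% = media-only wells without cells; nearly all actives have a fitted effect of over 55% in size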
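HT-1080-NT fibrosarcoma cells (2HG-overproducing), 750 cells/well in RPMI with 5% FBS, dosed after 2 h and incubated 48 h at 37C. CellTiter-Glo luminescence normalized to DMSO and no-cell wells; concentration-response curves fitted and classed.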
DT40 TDP1 no CPT: qHTS for Inhibitors of human tyrosyl-DNA phosphodiesterase 1 (TDP1): qHTS in cells in absence of CPT; DT40 Tdp1-/- hTDP1 cells, no CPT, ATP luminescence, 48 h; actives 15% (n = 420,000); AID 686978, 2013; Potency, µM (series often up to 46.2 µM), inactives show at the highest dose activity change, negative = growth inhibition, hits mostly inhibitors; also: nearly all actives have a fitted effect of over 55% in size
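Chicken DT40 Tdp1-/- cells complemented with human TDP1, screened without camptothecin (DMSO vehicle only), 400 cells/well. Compounds pin-transferred, cells incubated at 37 °C for at least 48 hr. Growth read as ATP-dependent luminescence (CellTiter-Glo, 30 min at RT).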
KB-3-1 tox: kills parental KB-3-1 adenocarcinoma cells | AID 1347075 | KB-3-1 viability, CellTiter-Glo ATP luminescence, 72 h | actives 1.4% (n = 400,000) | Potency, µM (titrated, usually from 46.1 µM), usual class: cytotoxic; also: nearly all actives have a fitted effect of over 60% in size
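Luminescent ATP read-out (CellTiter-Glo) measures survival of drug-naive KB-3-1 cells after 72 h compound exposure at 37 °C. Titration series was screened from lowest to highest concentration, with DMSO vehicle plates as background controls.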
HT1080 IDH1KD tx: HT-1080 IDH1 knockdown cell toxicity (counter line); Potency, µM (series often up to 46.1 µM), for the others: at the top dose activity, negative = toxicity, hits mostly cytotoxic; actives 2% (n = 360,000); AID 686971; HT-1080 IDH1 knockdown viability, ATP luminescence, 48 h;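 also: 0% = DMSO wells and -100% = cell-free medium wells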
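In this qHTS, HT-1080 cells depleted of IDH1 are exposed for 48 h at 37 °C to compound titrations. Toxicity is scored from CellTiter-Glo luminescence, with DMSO as full viability and medium alone as none.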
TDP1 cell CPT: DT40-hTDP1 cell growth loss with CPT. chicken DT40 Tdp1-/-;hTDP1 cells + 20 nM CPT, ATP luminescence, 48 h. Potency, µM (titrated, usually from 46.2 µM), inactives show top-dose activity change, negative = growth inhibition, hits mostly inhibitors. actives 12% (n = 420,000). AID 686979; also: nearly all actives have a fitted effect of over 55% in size
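Chicken DT40 Tdp1-/- cells stably complemented with human TDP1 were seeded at 400 cells/well in medium containing 20 nM camptothecin, exposed to pin-transferred compounds, and grown at 37 °C for at least 48 hr. Viability was read as ATP luminescence.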
Active calls of the source: *; [ ] = remark or other dose. Calls follow the shape of the dose curve; as a rule, active = well fitted curve in the direction sought with a large enough effect; inconclusive = small, poorly fitted or top-dose-only effect, or another doubt; inactive = no such curve, though single readings can be large; an effect the other way counts as inactive or inconclusive. Unless noted, % is scaled to controls: 0 for no effect and ±100 for the full control effect; potency is read from the fitted curve at half-maximal effect.

How did O=C(COc1ccc(F)cc1)Nc1nc(-c2ccccn2)cs1 do in these assays?
KB-V1 cytotox: 5.8µM*; HT1080-NT tox: -19.9%; DT40 TDP1 no CPT: 7.31µM*; KB-3-1 tox: inconclusive; HT1080 IDH1KD tx: inconclusive; TDP1 cell CPT: 7.31µM*

What do the screens show for `CC(C)CN(C(=O)Cn1nnc(-c2ccc(Cl)cc2)n1)C1CCS(=O)(=O)C1` (centres undefined)?
KB-V1 cytotox: inactive; HT1080-NT tox: 0.7%; DT40 TDP1 no CPT: -11.8%; KB-3-1 tox: inactive; HT1080 IDH1KD tx: -5.6%; TDP1 cell CPT: -0.1%

Results for O=c1c2ccccc2nc(-c2cccs2)n1-c1cccc2ccccc12 ?
KB-V1 cytotox: 23.1µM*; HT1080-NT tox: 2.5%; DT40 TDP1 no CPT: 20.6µM*; KB-3-1 tox: inconclusive; HT1080 IDH1KD tx: 1.0%; TDP1 cell CPT: inconclusive

How did CCCn1c(N)c(C(=O)CSc2n[nH]c(-c3ccccc3F)n2)c(=O)n(C)c1=O do in these assays?
KB-V1 cytotox: inactive; HT1080-NT tox: 0.5%; DT40 TDP1 no CPT: 23.1µM*; KB-3-1 tox: inactive; HT1080 IDH1KD tx: -8.5%; TDP1 cell CPT: 20.6µM*

Results for CC1=NN(C(N)=S)C(=O)C1N=Nc1ccccc1O (centres undefined) ?
KB-V1 cytotox: inactive; HT1080-NT tox: -1.2%; DT40 TDP1 no CPT: -2.2%; KB-3-1 tox: inactive; HT1080 IDH1KD tx: -3.2%; TDP1 cell CPT: 17.0%

What do the screens show for `Cc1cn(CC(=O)NCCc2c[nH]c3ccccc23)c(=O)[nH]c1=O`?
KB-V1 cytotox: inactive; HT1080-NT tox: 1.4%; DT40 TDP1 no CPT: -4.9%; KB-3-1 tox: inactive; HT1080 IDH1KD tx: 0.5%; TDP1 cell CPT: -27.1%

How did Cc1ccc(-n2ncc3c(NC4CCCC4)ncnc32)cc1 do in these assays?
KB-V1 cytotox: inactive; DT40 TDP1 no CPT: inconclusive; KB-3-1 tox: inactive; TDP1 cell CPT: inconclusive

Results for Cc1ccccc1CN1C(=O)c2ccccc2C1c1nnnn1C(C)C (centres undefined) ?
KB-V1 cytotox: inactive; HT1080-NT tox: 8.2%; DT40 TDP1 no CPT: inconclusive; KB-3-1 tox: inactive; HT1080 IDH1KD tx: -1.2%; TDP1 cell CPT: -22.0%

Results for Cc1cc(C)n(-c2nc3cc(Cl)ccc3nc2Nc2ccc(CC(=O)O)cc2)n1 ?
KB-V1 cytotox: inactive; DT40 TDP1 no CPT: -9.5%; KB-3-1 tox: inactive; TDP1 cell CPT: -24.4%

How did CC(C)(C)OC(=O)N(Cc1ccccc1)Cc1ccccc1OCc1cccc(NC(=O)c2ccccc2)c1 do in these assays?
KB-V1 cytotox: inconclusive; HT1080-NT tox: -1.1%; DT40 TDP1 no CPT: 16.4µM*; KB-3-1 tox: inconclusive; HT1080 IDH1KD tx: -1.3%; TDP1 cell CPT: 16.4µM*

How did Cc1cc(SCC(=O)N/N=C/c2ccc(O)c(O)c2O)c(C)cc1Br do in these assays?
KB-V1 cytotox: inconclusive; HT1080-NT tox: -24.1%; DT40 TDP1 no CPT: 4.61µM*; KB-3-1 tox: inconclusive; HT1080 IDH1KD tx: inconclusive; TDP1 cell CPT: 3.26µM*

Results for CCc1cccc(CC)c1NC(=S)NCCc1ccc(O)c(O)c1 ?
KB-V1 cytotox: inconclusive; HT1080-NT tox: -1.2%; DT40 TDP1 no CPT: inconclusive; KB-3-1 tox: inactive; HT1080 IDH1KD tx: -8.0%; TDP1 cell CPT: 23.1µM*

Results for O=C(CSc1ccccc1Cl)c1ccco1 ?
KB-V1 cytotox: inactive; HT1080-NT tox: -3.0%; DT40 TDP1 no CPT: 8.2µM*; KB-3-1 tox: inactive; HT1080 IDH1KD tx: -6.3%; TDP1 cell CPT: 20.6µM*

How did CC(C)(C)CN1CCN(Cc2nc(-c3ccc(F)cc3)cs2)CC1CCO (centres undefined) do in these assays?
KB-V1 cytotox: inconclusive; HT1080-NT tox: inconclusive; DT40 TDP1 no CPT: 20.6µM*; KB-3-1 tox: inconclusive; HT1080 IDH1KD tx: inconclusive; TDP1 cell CPT: 16.4µM*
